Assay results as given in PubChem BioAssay AID504444 (National Center for Advancing Translational Sciences (NCATS), 2011).
Where “and” joins values, the source holds several entries; their conditions need not be identical. Equal values may be shown once. Out of some 360,000 compounds screened, about 7,500 (2.1%) were called active. About 20% were inconclusive and are not listed. Calls follow the shape of the dose curve; as a rule, active = well fitted inhibition curve with a large enough effect; inconclusive = small, poorly fitted or top-dose-only effect, or effect the other way; inactive = flat fitted curve, though single readings scatter. Shown is part of a subset that was picked to be rich in actives. More than one record can exist for a structure, and the calls need not agree.

Assay: Nrf2 qHTS screen for inhibitors; also: nearly all actives have a fitted effect of over 60% in size
Conditions: A549 ARE-Fluc reporter, luciferase luminescence, 18-24 h; series mostly up to 46 µM; activity change, negative = inhibition: at the top concentration
Summary of the method: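 Cells were seeded and rested 2 h, then exposed to compounds for 18-24 h. CellTiter-Fluor was read first as a viability measure. BugLite was added 15 min before the final luminescent read of ARE-luciferase activity in A549 cells.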
% is scaled to controls: 0 for no effect and ±100 for the full control effect; potency is read from the fitted curve at half-maximal effect.

Compound	activity change, negative = inhibition	Potency
CNC(=O)c1ccsc1NC(=O)c1ccc(S(=O)(=O)N2CCOCC2)cc1	-27.8% (inactive)	
COc1ccc(OC)c(NC(=O)CSc2nc3ccccc3nc2N2CCCCC2)c1	-8.4% (inactive)	
CN(Cc1ccccc1)C(=O)c1ccc(COc2ccccc2)cc1	1.07% (inactive)	
COc1cccc(-c2nc(CS(=O)(=O)CC(=O)N3CCN(c4cc(C)ccc4C)CC3)c(C)o2)c1		2.59 µM (active)
COc1ccc(S(=O)(=O)N2CCOCC2)cc1NC(=O)CSc1nnc(NC2CC2)s1	-0.078% (inactive)	
CCOc1ccc(NC(=O)c2c(NC(=O)Cc3ccccc3)sc3c2CCC(C)C3)cc1 (configuration not stated)	-14.5% (inactive)	
COc1ccc(C(=O)NCCc2ccc(S(N)(=O)=O)cc2)cc1OC	22.1% (inactive)	
COc1ccc2[nH]c3nc(SCC(=O)NC4CC4)nnc3c2c1	0.184% (inactive)	
COc1ccc(CC(=O)NC(C)CCc2ccccc2)cc1 (configuration not stated)	-21.7% (inactive)	
CCOC(=O)c1ccc(NC(=O)C2CC(=O)N(c3ccc4c(c3)OCCO4)C2)cc1 (configuration not stated)	-15.5% (inactive)	
Cc1cccc(C=CC(=O)c2ccc(Cl)cc2)c1	-8.77% (inactive)	
COc1ccc(S(=O)(=O)Nc2cccc3c2O[C@H](CN(C)S(=O)(=O)c2ccc(OC)cc2)[C@@H](C)CN([C@H](C)CO)C3=O)cc1	-25% (inactive)	
Cc1ccc(-c2nn(CCC(=O)Nc3ccc(Cl)c(Cl)c3)c(=O)c3ccccc23)cc1	-4.96% (inactive)	
COc1ccc(-c2nc(Cn3c(=O)cc(C)c4c(C)nn(-c5ccccc5)c43)c(C)o2)c(OC)c1		inactive
CCN(CC)CCN(C(=O)c1ccc(S(=O)(=O)N2CCOCC2)cc1)c1nc2cc3c(cc2s1)OCCO3		inactive
Cc1ccc(S(=O)(=O)c2cc3c(=O)n4cccc(C)c4nc3n(CCc3ccccc3)c2=N)cc1C	3.09% (inactive)	
CCCCOc1ccc(C(=O)Nc2cccc(-c3nc4ccccc4o3)c2C)cc1	3.59% (inactive)	
c1ccc(C(=NNc2nc3ccccc3s2)c2ccccn2)cc1		9.2 µM (active)
COc1ccccc1-c1oc2ccccc2c1C#CCCCCO	2.63% (inactive)	
CCc1ccc(CN(C)C(=O)CCc2nnc(-c3ccc(-c4ccccc4)cc3)o2)nc1		18.4 µM (active)
CC[N+]1(CC)CC2=Cc3ccccc3CC2C1 (configuration not stated)		23.1 µM (active)
COc1ccccc1NC(=O)Nc1nc(CC(=O)Nc2ccccc2F)cs1	-11.4% (inactive)	
CCCN(CCC)CCCNC(=O)Cn1cc2c(n1)-c1c(oc(C(=O)N3CCCC3)c1C)CC2	3.36% (inactive)	
COc1cccc(C=CC(=O)C=CC=Cc2ccccc2)c1	-3.74% (inactive)	
CCOc1ccc(CNC(=O)C2CCCN(S(=O)(=O)N(CC)c3ccc(OCC)cc3)C2)cc1 (configuration not stated)		16.4 µM (active)

Compound	activity change, negative = inhibition	Potency
O=C(Nn1c(-c2ccccc2)nc2ccccc2c1=O)c1ccc([N+](=O)[O-])cc1	-12.6% (inactive)	
Cc1cccc(C(=O)N2c3nc(-c4ccco4)nn3C3(CCCCC3)[C@@H]3CCCC[C@@H]32)c1	-10.5% (inactive)	
COc1ccc(-n2nnnc2SCC(=O)c2ccc(OC)c(OC)c2)cc1		16.4 µM (active)
CCN(CC)S(=O)(=O)c1ccc(NC(=O)c2cccnc2Cl)c(NC(=O)c2cccnc2Cl)c1		20.6 µM (active)
Cc1cccc(CC2(O)C(=O)Nc3ccccc32)n1 (configuration not stated)	-21.7% (inactive)	
CC(=O)N1CCCc2cc(S(=O)(=O)CCC(=O)N3CCN(c4ccccc4)CC3)ccc21	-18.6% (inactive)	
CN(C)S(=O)(=O)c1ccc(C(=O)NCC(C)(C)N2CCOCC2)cc1	25.8% (inactive)	
CC(Nc1ncnc2ccc(-c3ccc4c(c3)OCO4)cc12)c1ccco1 (configuration not stated)	-6.5% (inactive)	
Cc1cccc(Nc2nc(NCCO)nc(N3CCCC3)n2)c1	-11.3% (inactive)	
COCCn1c(SCC(=O)Nc2ccccc2F)nc2c(c1=O)SCC2		4.11 µM (active)
Cc1ccc(Cn2cc(CCC(=O)NCc3ccc(OC(C)C)cc3)c3ccccc32)cc1	-1.08% (inactive)	
CCC1CCCCN1Cc1c(O)ccc2c(=O)c(Oc3ccccc3Cl)c(C(F)(F)F)oc12 (configuration not stated)	1.23% (inactive)	
Cc1nc2c(-c3ccccc3)c(C)[nH]n2c(=O)c1Cl		20.6 µM (active)
Cn1c(=O)c2c(nc(SCC(=O)Nc3ccc(F)cc3)n2Cc2ccc(Cl)cc2)n(C)c1=O	-16.3% (inactive)	
CC1CCN(C(=O)c2cc3nc(C4CC4)cc(C(F)(F)F)n3n2)CC1		18.4 µM (active)
COc1cccc(CNCCSc2nnnn2C)c1OCc1ccccc1Cl	-11.2% (inactive)	
Cc1ccc(C(=O)NCCNC(=O)c2cnccn2)cc1	4.7% (inactive)	
CCc1cccc2c3c([nH]c12)C(CC)(CC(=O)O)OCC3 (configuration not stated)		10.3 µM (active)
O=C(NNC(=O)c1ccccc1O)c1ccccc1O	-25.8% (inactive)	
CCCc1nc2c(c(=O)c3ccccc3n2C)c(=O)n1-c1cc(C)cc(C)c1	2.46% (inactive)	
COc1ccc(C(=O)NNC(=S)NC(=O)c2ccccc2[N+](=O)[O-])cc1	-1.05% (inactive)	
COc1ccc(-c2cn3c(n2)sc2cc(C(=O)Nc4ccc(F)cc4)ccc23)cc1	-5.23% (inactive)	
CCOc1cc(N2CCOCC2)c(OCC)cc1NC(=O)COc1cccc(Cl)c1	-6.27% (inactive)	
CCOC(=O)C1CCN(C(=O)CSc2c3c(nc4ccc(Cl)cc24)CCCC3)CC1	-0.463% (inactive)	
Cc1cc(C(=O)N/N=C/c2cc([N+](=O)[O-])cc(C)c2O)n[nH]1	-24.2% (inactive)	

Compound	activity change, negative = inhibition	Potency
O=C(NCCC1=CCCCC1)c1ccc2c(c1)N(Cc1ccccc1F)C(=O)c1ccccc1S2(=O)=O	17.8% (inactive)	
Cc1cccc(C(=O)OCC(=O)NC(C)C2CC3CCC2C3)c1O (configuration not stated)	-2.64% (inactive)	
O=C(/C=C/c1ccccc1)c1ccccc1O		3.66 µM (active)
CCn1nccc1C(=O)Nc1ccc(Cl)c(Cl)c1	29.8% (inactive)	
COC(=O)c1cc2nc(-c3ccccc3)cc(C(F)(F)F)n2n1	10.2% (inactive)	
COc1cc(C(=O)NCC(c2ccco2)N2CCCC2)ccc1OCc1ccccc1 (configuration not stated)	7.02% (inactive)	
Cc1ccc(CCNC(=O)c2nnc(Cc3cccc(F)c3)o2)cc1	-25.7% (inactive)	
O=S(=O)(c1ccc2c(c1)OCCCO2)N1CCN(S(=O)(=O)c2c(F)cccc2F)CC1	18.5% (inactive)	
O=C(NCCCc1ccccc1)c1ccc2c(c1)sc1nc(-c3ccc(F)cc3)cn12	11.3% (inactive)	
CC(=O)c1ccc(NC(=O)CSc2nc3ccccc3c(=O)n2CCCN2CCOCC2)cc1	8.57% (inactive)	
COc1cccc(/C=C/C(=O)OCC(=O)N2CCN(c3ccccc3)CC2)c1	-5.53% (inactive)	
O=C(N[C@@H]1C/C=C\C[C@@H](CC(=O)N(CCO)Cc2ccccc2)C(=O)N[C@H](Cc2ccccc2)COC1=O)OCC1c2ccccc2-c2ccccc21	-2.23% (inactive)	
COc1ccc(C(=O)NCc2ccc(Cl)cc2)cc1S(=O)(=O)N1CCCC1	-19.1% (inactive)	
Cc1ccc(C)c(N2CCN(C(c3ccccc3)c3nnc(-c4ccccc4)o3)CC2)c1 (configuration not stated)	0.91% (inactive)	
CS(=O)(=O)N(CC(=O)N1CCCC1)Cc1ccccc1	0.0838% (inactive)	
O=C(c1ccc2c(c1)N(Cc1ccccc1)C(=O)c1ccccc1S2(=O)=O)N1CCCC1	-12.5% (inactive)	
CCc1nc2nc(C)cc(Nc3ccc(F)c(Cl)c3)n2n1	-13.4% (inactive)	
Cc1ccc(C(=O)Oc2coc(CSc3nnc(NC(=O)c4cccs4)s3)cc2=O)cc1C		14.6 µM (active)
CC1CCCCC1NCC(=O)Nc1ccccc1C(=O)Nc1ccccc1 (configuration not stated)	-0.522% (inactive)	
O=C(CN1C(=O)NC2(CCCCCC2)C1=O)NCc1ccc(F)cc1	-6.21% (inactive)	
COc1ccc(C2(c3ccc(OC)cc3)NC(=O)N(CC(=O)Nc3cc(C)on3)C2=O)cc1	2.89% (inactive)	
Cc1ccc(C(=O)NCCSc2c(C)[nH]c3ccccc23)cc1C	-4.57% [at 9.27 µM] (inactive)	
CSc1nc(-c2ccccc2)nc(C(Cl)Cl)n1		23.1 µM (active)
COc1cc(OC)cc(-c2nc3nc(C)c(CCC(=O)Nc4ccccc4)c(C)n3n2)c1	-0.881% (inactive)	
Cc1cccc(N2C(=O)c3ccc(C(=O)Nc4cccc(C(=O)O)c4)cc3C2=O)c1	6.82% (inactive)	

Compound	activity change, negative = inhibition	Potency
C=CC(COCc1ccccc1)N(CC(=O)OC)S(=O)(=O)c1cc(Br)ccc1OC (configuration not stated)	-14.9% (inactive)	
COc1cc(OC)cc(-c2c(-c3ccc(F)cc3)c3cc(-c4ccc5cc[nH]c5c4)ccc3n2C)c1	-11.2% (inactive)	
C/C(=N\OCC(=O)O)c1ccc(Cl)cc1	1.65% (inactive)	
O=C(N/N=C/c1ccccn1)c1cccc(NC(=O)c2ccc(Cl)cc2)c1		23.1 µM (active)
CN(C)S(=O)(=O)c1ccc(NC(=O)N2CCOCC2)cc1	12.1% (inactive)	
CCOC(=O)[C@H]1[C@H]2COc3ccc(Br)cc3[C@@H]2N2C(=O)CN(C)C(=O)[C@@]12C	-13.2% (inactive)	
O=C(c1ccc2c(=O)n(Cc3ccco3)c(=S)[nH]c2c1)N1CCCC1	-26.7% (inactive)	
COc1ccc(CCN2CC(C(=O)OCC(=O)NCc3ccccc3Cl)CC2=O)cc1OC (configuration not stated)	4.36% (inactive)	
O=C(CNC(=O)c1ccc(Cl)c(C(F)(F)F)c1)OC(C(=O)Nc1cc(C(F)(F)F)ccc1Cl)c1ccccc1 (configuration not stated)	17% (inactive)	
Cc1n[nH]c(C)c1S(=O)(=O)N1CCCC(C(=O)Nc2ccc(Br)cc2)C1 (configuration not stated)		inactive and 14.6 µM (active)
CCOC(=O)c1c(-c2ccc(OC)cc2)oc2ccc(OCc3ccc(C(=O)OC)cc3)cc12	-9.39% (inactive)	
COc1ccc(-n2c(C)cc(C(=O)COC(=O)c3cc(OC)c(OC)cc3NC(=O)c3cccs3)c2C)cc1	-0.74% (inactive)	
Cc1ccc(S(=O)(=O)c2c(COC(=O)c3cccc(Cl)c3)c(-c3ccccc3)nn2C)cc1	4.27% (inactive)	
COc1cccc(CNC(=O)c2ccc3c(c2)N(Cc2ccc(C(F)(F)F)cc2)C(=O)c2ccccc2S3)c1OC	-2.78% (inactive)	
COc1ccccc1CNS(=O)(=O)c1cc(Br)cc2c1N(C(C)=O)C(C)C2 (configuration not stated)	1.68% [at 9.27 µM] (inactive)	
CCc1nc(Nc2ccc(NC(C)=O)cc2)c2oc3ccccc3c2n1	-11.3% (inactive)	
O=C(CN1CCN(C(=S)NC2CCCC2)CC1)Nc1ccc(Oc2ccccc2)cc1		16.4 µM (active)
CC(=O)c1cccc(S(=O)(=O)N2CCC(n3nnc4cc(F)ccc43)CC2)c1	-2.65% (inactive)	
O=C(c1ccc(F)cc1)N1CCCC(c2nc(-c3cccs3)no2)C1 (configuration not stated)	11.9% (inactive)	
COc1ccc(-c2cc(NCc3ccc(F)cc3)n3cnnc3n2)cc1	-20.5% (inactive)	
CCOC(=O)c1c(-c2ccccc2)oc2ccc(OCC(N)=O)cc12	-6.02% (inactive)	
Cc1ccc(C)c(N2CCN(C(=O)CCc3nc(-c4cccc(C(F)(F)F)c4)no3)CC2)c1	-25.2% (inactive)	
